In the library only some 8% were active in any assay of this set; here they are far more common.
HT1080-NT tox: kills 2HG-producing HT-1080-NT fibrosarcoma cells. HT-1080-NT fibrosarcoma viability, CellTiter-Glo ATP luminescence, 48 h. Potency, µM (doses to about 46.1 µM), for the others: top-dose activity, negative = less viability, hits mostly cytotoxic. actives 1.6% (n = 360,000). AID 686970;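 further: NT is the 2HG producing partner of a matched IDH1 knockdown line; 0% = DMSO-treated cells and -100% = media-only wells without cells; nearly all actives have a fitted effect of over 55% in size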
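Fibrosarcoma NT cells, 750 per well in 5% FBS RPMI, were exposed to compound for 48 hours. Viability: CellTiter-Glo luminescence.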
HT1080 IDH1KD tx: toxicity to HT-1080 IDH1 knockdown cells (counter line); actives 2% (n = 360,000); HT-1080 IDH1 knockdown viability, ATP luminescence, 48 h; Potency, µM (series often up to 46.1 µM), inactives show at the highest dose activity, negative = toxicity, usual class: cytotoxic;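 further: 0% = DMSO wells and -100% = cell-free medium wells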
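After a 2 h attachment period, IDH1KD HT-1080 cells took pin-transferred compound for 48 h at 37 °C; ATP-based luminescence after 10 min room-temperature reagent incubation reported viability.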
KB-V1 cytotox: kills drug-selected multidrug resistant KB-V1 cells; KB-V1 MDR cells viability, CellTiter-Glo, 72 h; Potency, µM (series often up to 46.1 µM), usual class: cytotoxic; actives 3.4% (n = 400,000); AID 1347076; further: on the % scale 0 is the no-effect control and ±100 the full control effect; nearly all actives have a fitted effect of over 60% in size
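Following 72 h at 37 degrees C with compound, KB-V1 cell viability was read by CellTiter-Glo luminescence, medium being phenol-red-free DMEM plus 10% FBS; concentration-response parameters came from normalized, curve-fitted qHTS data.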
KB-3-1 tox: kills parental KB-3-1 adenocarcinoma cells. AID 1347075. KB-3-1 viability, CellTiter-Glo ATP luminescence, 72 h. Potency, µM (titrated, usually from 46.1 µM), actives largely listed as cytotoxic. actives 1.4% (n = 400,000); further: on the % scale 0 is the no-effect control and ±100 the full control effect; nearly all actives have a fitted effect of over 60% in size
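Parental KB-3-1 adenocarcinoma cells in phenol-red-free DMEM with 10% FBS were pin-treated with compounds at several concentrations, incubated 72 h at 37 °C, and viability read by CellTiter-Glo luminescence; concentration-effect curves were fitted after normalization.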
MCF10A rerep: induces DNA re-replication in MCF 10a normal breast cells | MCF 10A DNA re-replication, Hoechst nuclear intensity, 48 h | Potency, µM (series often up to 46.1 µM), inactives show top-dose activity, positive = re-replication, most hits filed as activators | actives 2.9% (n = 350,000); further: % of control where 0% means no effect; nearly all actives have a fitted effect of over 50% in size
SW480 rereplic: induces DNA re-replication in SW480 colon adenocarcinoma cells; SW480 DNA re-replication, Hoechst DNA content imaging, 48 h; Potency, µM (series often up to 46.1 µM), without a hit: at the top dose re-replication activation, usual class: activators; actives 1.8% (n = 340,000); AID 624297; further: % of control where 0% means no effect; nearly all actives have a fitted effect of over 55% in size
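Cells (250 per well) received 23 nL compound or DMSO by pin tool and were kept 48 hr at 37 C, 5% CO2. Nuclei were then stained with Hoechst for 40 min and scanned for DNA content.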
* = called active by the depositor; i = inactive; ? = inconclusive; . = no result shown; [ ] = another dose, or the depositor's remark. The call rests on the fitted dose curve; in most records, active means well fitted curve in the direction sought with a large enough effect; inconclusive means small, poorly fitted or top-dose-only effect, or another doubt; inactive means no such curve, though single readings can be large; an effect the other way counts as inactive or inconclusive. Potency means the concentration at half of the fitted maximal effect.

SMILES	HT1080-NT tox	HT1080 IDH1KD tx	KB-V1 cytotox	KB-3-1 tox	MCF10A rerep	SW480 rereplic
COc1ccc(NC(=O)Cn2cc(C(=O)c3ccc(C)c(C)c3)c(=O)c3cc(OC)ccc32)cc1	.	.	i	i	.	.
CC(C)=NOc1cc(NC(=O)CCl)cc([N+](=O)[O-])c1	5.8µM*	9.2µM*	16.4µM*	18.4µM*	6.51µM*	9.2µM*
COc1ccccc1N1CCN(C(=O)c2cc(-c3cccs3)on2)CC1	-3.1%	-4.6%	18.4µM*	i	12.3%	-6.7%
C(=C\c1ccccc1)/CSc1nnc(-c2ccncc2)n1Cc1ccco1	-0.4%	-1.3%	i	i	2.0%	3.1%
COc1ccc(-c2nc(SCC(=O)Nc3ccc4c(c3)OCCO4)c(-c3ccc(F)cc3)[nH]2)cc1	.	.	i	i	.	.
Cc1ccc(CNC(=O)CN2CCN(Cc3ccc(F)cc3)C2=O)cc1	.	.	i	i	.	.
COc1cc(N)c(N)cc1OC	.	.	i	i	.	.
CCOC(=O)c1scc(-c2ccccc2)c1S(=O)(=O)N1CCN(c2ccccc2OC)CC1	.	.	?	i	.	.
COc1ccc(S(=O)(=O)N(CC(=O)Nc2cc(C)cc(C)c2)c2ccc(Cl)cc2)cc1	.	.	i	i	.	.
O=c1[nH]cnc2c1c(-c1ccccc1)cn2-c1ccccc1	13.0%	15.0%	?	i	-2.0%	-5.9%
CC(C)NS(=O)(=O)c1cc(C(F)(F)F)ccc1/C=C/C(=O)O	.	.	i	i	.	.
COc1cc(C2c3cc4c(cc3OC(NNC(N)=O)C2C)OCO4)cc(OC)c1OC (centres undefined)	1.3µM*	?	7.31µM*	0.517µM*	0.731µM*	1.3µM*
CCc1nc2ccc(C(=O)NCCc3ccc(SC)cc3)cc2nc1CC	.	.	i	i	.	.
CS(=O)(=O)N(CC(=O)NCCSCc1c(F)cccc1Cl)c1ccc2c(c1)OCO2	-12.2%	-16.6%	?	i	-1.1%	-4.4%
Cc1ccc2c(c1)c1c3n2CCN(C(=O)Cn2c(-c4ccccc4)noc2=O)C3CCC1 (centres undefined)	-12.9%	-24.4%	4.11µM*	i	-2.4%	0.4%
CCOc1ccccc1CNc1nc2nc(C)cc(C)n2n1	.	.	i	i	.	.
Cn1c(=O)c2c(nc(Br)n2Cc2ccc3ccccc3c2)n(C)c1=O	?	-27.5%	2.59µM*	7.31µM*	?	0.4%
Fc1ccc(-c2nnc(CN3CCN(c4ccccn4)CC3)o2)cc1	.	.	i	i	.	.
CCOC(=O)N(C(=O)c1ccccc1)c1ccccc1	.	.	i	i	.	.
O=C1Nc2cccnc2N(C(=O)CCl)c2ccccc21	?	16.4µM*	16.4µM*	20.6µM*	14.6µM*	14.6µM*
Cc1ccc2nc(SCC(=O)Nc3cccc(F)c3)nc(=O)n2c1	7.9%	2.1%	9.2µM*	?	8.0%	-6.0%
Cc1ccc(C)c(S(=O)(=O)C(C#N)c2nc3ccccc3nc2N2CCOCC2)c1 (centres undefined)	-11.2%	-9.9%	11.6µM*	?	?	3.6%
CCN(CC)c1ccc(NC(=O)c2cccn2-c2nnc(N3CCCCC3)s2)c(C)c1	.	.	i	i	.	.
CCCCCn1c(=O)[nH]c2cc(C(=O)NC(C)CC)ccc2c1=O (centres undefined)	.	.	i	i	.	.
COc1cc(C(=O)NC(=S)Nc2ccc([N+](=O)[O-])cc2)cc(OC)c1OC	-4.6%	-8.7%	i	i	?	0.5%
SMILES	HT1080-NT tox	HT1080 IDH1KD tx	KB-V1 cytotox	KB-3-1 tox	MCF10A rerep	SW480 rereplic
CCN1c2ccccc2NC2C1C(C(C)=O)C(=O)N2c1ccc(Cl)cc1 (centres undefined)	?	15.8µM*	i	i	2.91µM*	4.61µM*
O=C(O)c1ccc(NC2=C(N3CCOCC3)C(=O)c3ccccc3C2=O)cc1	-1.8%	5.0%	i	i	4.4%	.
COc1ccc(/C=C/c2cnc3ccccc3n2)cc1OC	.	.	i	i	.	.
CCC(OC(=O)C(NC(=O)c1ccccc1)c1ccccc1)C(=O)Nc1cc(C)on1 (centres undefined)	0.0%	0.0%	i	i	5.8µM*	?
O=[N+]([O-])c1ccc(N2CCN(c3ccc(O)cc3)CC2)cn1	?	?	?	i	23.9%	12.4%
Cc1cccc(Cn2c(=O)n(CC3CCC(C(=O)NC(C)C)CC3)c(=O)c3sccc32)c1 (centres undefined)	.	.	i	i	.	.
CCOC(=O)Cc1ccc(NC(=O)NCc2c(-n3cccc3)sc3c2CCCC3)cc1	.	.	i	i	.	.
CC(=O)Nc1ccc(S(=O)(=O)NC2=C(N3CCN(c4ccc(F)cc4)CC3)C(=O)c3ccccc3C2=O)cc1	?	?	?	i	16.4µM*	16.4µM*
O=C(NCC(c1ccco1)N1CCCC1)c1cc2cc(Cl)ccc2o1 (centres undefined)	-9.7%	-9.6%	9.2µM*	i	?	10.8%
O=C(Nc1c(C(=O)N2CCN(c3ccc(F)cc3)CC2)oc2ccccc12)c1c(F)cccc1F	.	.	i	i	.	.
Cc1ccc(NC(=S)N(Cc2cccs2)Cc2cc3cc(C)ccc3[nH]c2=O)cc1	0.2%	-9.6%	i	?	15.7%	-5.7%
O=C(CC1SC(=Nc2cccc3ccccc23)N(Cc2ccccn2)C1=O)Nc1ccccc1Br (centres undefined)	-13.7%	-24.4%	16.4µM*	?	?	15.2%
Cc1cc(N2CCCC2)nc2ccc(NC(=S)NCCCN3CCC(C)CC3)cc12	23.1µM*	23.1µM*	?	i	18.4µM*	?
Cc1ccc(S(=O)(=O)N2CCCCC2)cc1C(=O)NCCc1ccccc1	-2.0%	-1.2%	?	i	18.8%	-0.7%
CCOc1ccccc1NC(=O)C(=O)N/N=C/c1cc(Br)ccc1O	?	?	i	?	-9.7%	0.82µM*
Cc1cc([N+](=O)[O-])cc(/C=N/n2c(C)nc3ccccc3c2=O)c1O	?	?	?	i	16.4µM*	?
